Results on one sequence are retold here after article PMC7862700, “An all-to-all approach to the identification of sequence-specific readers for epigenetic DNA modifications on cytosine”.

Common to all, as to experiment: DAPPL (digital affinity profiling via proximity ligation, sequencing); 10 mM Tris-HCl pH 7.5, 50 mM NaCl, 1 mM DTT, 4% glycerol, room temperature, 30 min; GST-TFs on glutathione beads, 16-mer random dsDNA library, 0.1% formaldehyde crosslink after washing; high values mean tight binding
One assay addresses T1, FLI1 (Homo sapiens, UniProt Q01543 1-452).
T1 sequence: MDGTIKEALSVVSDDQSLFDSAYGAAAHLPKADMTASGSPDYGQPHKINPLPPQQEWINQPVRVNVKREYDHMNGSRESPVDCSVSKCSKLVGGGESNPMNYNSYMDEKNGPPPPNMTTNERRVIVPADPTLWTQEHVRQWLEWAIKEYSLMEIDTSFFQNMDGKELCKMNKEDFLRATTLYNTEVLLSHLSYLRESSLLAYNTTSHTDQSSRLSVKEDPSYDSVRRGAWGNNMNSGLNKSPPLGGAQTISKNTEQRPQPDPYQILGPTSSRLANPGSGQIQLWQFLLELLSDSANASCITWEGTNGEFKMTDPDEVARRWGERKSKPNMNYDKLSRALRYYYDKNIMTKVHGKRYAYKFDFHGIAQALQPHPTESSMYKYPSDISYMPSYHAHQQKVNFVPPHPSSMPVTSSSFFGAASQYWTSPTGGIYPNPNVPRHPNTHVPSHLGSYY
The conditions noted are these: protein: recombinant; tags: N-terminal GST; dsDNA, one strand shown. Put shortly: (§1)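 Beads coated with glutathione captured GST-fused human transcription factors that had been expressed in yeast, and the factors were then given DNA barcodes and pooled with a tag-only sample. The pools were incubated with 200 nmole of a random double-stranded 16-mer DNA library in Tris/NaCl/DTT/glycerol buffer for 30 min at room temperature, washed, crosslinked with 0.1% formaldehyde and proximity-ligated with BsaI/T4 ligase at 37 °C for 1 h. PCR amplification and Illumina NextSeq500 sequencing came last. Binding signal is each hexamer's read frequency for a factor divided by its frequency for the tag-only sample.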

A further assay deals with T2, ELK1 (Homo sapiens, UniProt P19419 1-428).
T2 sequence: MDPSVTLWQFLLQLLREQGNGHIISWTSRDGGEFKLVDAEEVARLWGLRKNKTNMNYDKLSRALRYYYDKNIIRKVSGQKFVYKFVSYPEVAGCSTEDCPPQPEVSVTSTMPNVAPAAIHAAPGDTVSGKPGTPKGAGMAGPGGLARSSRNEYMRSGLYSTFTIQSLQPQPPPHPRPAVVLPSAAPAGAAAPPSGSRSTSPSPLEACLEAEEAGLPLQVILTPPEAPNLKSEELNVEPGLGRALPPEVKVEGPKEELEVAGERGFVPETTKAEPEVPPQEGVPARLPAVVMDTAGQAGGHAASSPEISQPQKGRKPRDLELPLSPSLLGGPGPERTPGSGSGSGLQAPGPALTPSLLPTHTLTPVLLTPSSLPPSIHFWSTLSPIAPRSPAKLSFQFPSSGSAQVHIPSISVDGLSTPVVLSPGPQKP
The conditions noted are these: protein: recombinant; tags: N-terminal GST; dsDNA, one strand shown. Put shortly: as §1

A further assay addresses T3, GABPA (Homo sapiens, UniProt Q06546 1-454).
T3 sequence: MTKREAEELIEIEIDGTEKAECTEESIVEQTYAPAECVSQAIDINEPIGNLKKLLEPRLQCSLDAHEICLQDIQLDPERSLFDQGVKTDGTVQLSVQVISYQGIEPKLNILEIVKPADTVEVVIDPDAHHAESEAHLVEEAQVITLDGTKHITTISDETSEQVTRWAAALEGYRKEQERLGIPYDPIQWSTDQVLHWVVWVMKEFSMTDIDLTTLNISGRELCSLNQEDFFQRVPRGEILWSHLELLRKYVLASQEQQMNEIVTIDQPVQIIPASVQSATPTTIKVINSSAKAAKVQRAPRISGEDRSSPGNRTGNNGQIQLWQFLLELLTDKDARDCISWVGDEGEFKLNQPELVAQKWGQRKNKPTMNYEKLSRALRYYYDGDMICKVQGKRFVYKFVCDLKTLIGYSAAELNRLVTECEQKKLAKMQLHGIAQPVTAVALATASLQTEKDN
To be noted: protein: recombinant; tags: N-terminal GST; dsDNA, one strand shown. The procedure, abridged: as §1

The target of a further assay is T4, ERG (Homo sapiens, UniProt P11308 1-479).
T4 sequence: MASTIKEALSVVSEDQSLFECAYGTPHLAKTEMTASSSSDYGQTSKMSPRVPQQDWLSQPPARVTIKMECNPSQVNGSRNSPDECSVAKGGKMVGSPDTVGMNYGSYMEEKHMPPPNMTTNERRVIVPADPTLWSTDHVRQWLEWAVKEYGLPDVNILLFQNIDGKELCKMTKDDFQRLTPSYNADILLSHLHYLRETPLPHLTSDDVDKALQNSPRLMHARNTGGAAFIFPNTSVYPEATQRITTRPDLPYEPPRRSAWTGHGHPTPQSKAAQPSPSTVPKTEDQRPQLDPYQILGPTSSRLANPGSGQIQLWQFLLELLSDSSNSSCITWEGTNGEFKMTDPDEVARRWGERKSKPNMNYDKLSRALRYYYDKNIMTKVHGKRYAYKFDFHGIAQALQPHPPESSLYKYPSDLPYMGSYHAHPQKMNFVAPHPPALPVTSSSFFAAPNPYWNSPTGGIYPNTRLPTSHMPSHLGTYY
The conditions noted are these: protein: recombinant; tags: N-terminal GST; dsDNA, one strand shown. Put shortly: as §1

The next assay deals with ELF1 (Homo sapiens, UniProt P32519 1-619). The conditions noted are these: protein: recombinant; tags: N-terminal GST; dsDNA, one strand shown. Put shortly: as §1
For a further assay, the target named is T5, EHF (Homo sapiens, UniProt Q9NZC4 1-300).
T5 sequence: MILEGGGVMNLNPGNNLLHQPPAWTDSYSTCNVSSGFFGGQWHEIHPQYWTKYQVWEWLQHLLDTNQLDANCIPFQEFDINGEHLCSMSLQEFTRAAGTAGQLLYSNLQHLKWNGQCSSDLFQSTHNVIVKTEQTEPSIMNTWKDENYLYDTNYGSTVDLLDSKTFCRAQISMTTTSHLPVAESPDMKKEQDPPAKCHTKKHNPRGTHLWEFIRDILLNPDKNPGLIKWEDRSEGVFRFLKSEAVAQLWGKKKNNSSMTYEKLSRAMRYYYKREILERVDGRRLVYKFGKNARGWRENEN
The conditions noted are these: protein: recombinant; tags: N-terminal GST; dsDNA, one strand shown. Put shortly: as §1

The next assay has as its target SPI1 (Homo sapiens, UniProt P17947 1-270). The conditions noted are these: protein: recombinant; tags: N-terminal GST; dsDNA, one strand shown. The procedure, abridged: as §1
A further assay deals with SPIB (Homo sapiens, UniProt Q01892 1-262). The conditions noted are these: protein: recombinant; tags: N-terminal GST; dsDNA, one strand shown. The procedure, abridged: as §1
The next assay addresses T6, ELK3 (Homo sapiens, UniProt P41970 1-407).
T6 sequence: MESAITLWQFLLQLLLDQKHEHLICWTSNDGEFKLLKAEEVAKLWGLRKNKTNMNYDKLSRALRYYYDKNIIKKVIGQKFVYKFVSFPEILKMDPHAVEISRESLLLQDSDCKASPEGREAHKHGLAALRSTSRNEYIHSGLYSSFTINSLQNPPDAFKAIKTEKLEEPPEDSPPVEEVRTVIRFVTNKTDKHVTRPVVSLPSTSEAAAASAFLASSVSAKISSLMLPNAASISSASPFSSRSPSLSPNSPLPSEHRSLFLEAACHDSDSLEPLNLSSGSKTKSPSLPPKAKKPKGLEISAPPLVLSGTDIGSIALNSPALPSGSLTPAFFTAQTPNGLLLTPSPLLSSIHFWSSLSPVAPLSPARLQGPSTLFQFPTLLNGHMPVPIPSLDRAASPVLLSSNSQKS
To be noted: protein: recombinant; tags: N-terminal GST; dsDNA, one strand shown. Put shortly:
as §1

A further assay has as its target T7, FEV (Homo sapiens, UniProt Q99581 1-238).
T7 sequence: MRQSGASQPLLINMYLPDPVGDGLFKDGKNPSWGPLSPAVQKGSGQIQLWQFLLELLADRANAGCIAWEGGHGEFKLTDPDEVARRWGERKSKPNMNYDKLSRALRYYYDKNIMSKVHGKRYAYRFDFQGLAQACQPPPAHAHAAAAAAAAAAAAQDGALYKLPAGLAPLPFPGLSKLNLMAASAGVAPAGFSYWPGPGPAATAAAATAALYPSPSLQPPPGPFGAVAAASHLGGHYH
The conditions noted are these: protein: recombinant; tags: N-terminal GST; dsDNA, one strand shown. Put shortly: as §1

For the next assay, the target named is ETV5 (Homo sapiens, UniProt P41161 1-510). The conditions noted are these: protein: recombinant; tags: N-terminal GST; dsDNA, one strand shown. The procedure, abridged:
as §1

Another assay addresses HSF1 (Homo sapiens, UniProt Q00613 1-529). To be noted: protein: recombinant; tags: N-terminal GST; chain copies: 3; dsDNA, one strand shown. Put shortly: as §1
For another assay, the target named is T8, SPIC (Homo sapiens, UniProt Q8N5J4 1-248).
T8 sequence: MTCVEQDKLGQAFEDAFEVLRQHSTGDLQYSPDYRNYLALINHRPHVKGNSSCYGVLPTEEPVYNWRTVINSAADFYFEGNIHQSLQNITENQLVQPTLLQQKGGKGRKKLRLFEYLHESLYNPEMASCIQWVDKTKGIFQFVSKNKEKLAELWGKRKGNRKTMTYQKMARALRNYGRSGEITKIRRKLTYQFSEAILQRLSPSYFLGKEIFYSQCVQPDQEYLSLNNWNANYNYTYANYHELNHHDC
The conditions noted are these: protein: recombinant; tags: N-terminal GST; dsDNA, one strand shown. The procedure, abridged: as §1

The target of a further assay is ELF4 (Homo sapiens, UniProt Q99607 1-663). To be noted: protein: recombinant; tags: N-terminal GST; dsDNA, one strand shown. Put shortly:
as §1

The target of another assay is T9, ELK4 (Homo sapiens, UniProt P28324-2 1-405).
T9 sequence: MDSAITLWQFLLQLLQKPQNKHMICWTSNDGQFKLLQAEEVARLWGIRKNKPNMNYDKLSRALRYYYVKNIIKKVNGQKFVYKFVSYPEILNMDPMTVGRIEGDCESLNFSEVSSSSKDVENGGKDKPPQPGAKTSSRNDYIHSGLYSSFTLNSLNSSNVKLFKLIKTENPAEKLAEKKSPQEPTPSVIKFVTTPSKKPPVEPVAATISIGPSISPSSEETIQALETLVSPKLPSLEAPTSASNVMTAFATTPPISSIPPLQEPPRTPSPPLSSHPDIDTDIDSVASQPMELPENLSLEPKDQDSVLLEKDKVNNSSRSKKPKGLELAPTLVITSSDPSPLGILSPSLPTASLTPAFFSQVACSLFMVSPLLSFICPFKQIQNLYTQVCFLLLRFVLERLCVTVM
To be noted: protein: recombinant; tags: N-terminal GST; dsDNA, one strand shown. Put shortly:
as §1

In another assay the target is T10, ETV2 (Homo sapiens, UniProt O00321 1-342).
T10 sequence: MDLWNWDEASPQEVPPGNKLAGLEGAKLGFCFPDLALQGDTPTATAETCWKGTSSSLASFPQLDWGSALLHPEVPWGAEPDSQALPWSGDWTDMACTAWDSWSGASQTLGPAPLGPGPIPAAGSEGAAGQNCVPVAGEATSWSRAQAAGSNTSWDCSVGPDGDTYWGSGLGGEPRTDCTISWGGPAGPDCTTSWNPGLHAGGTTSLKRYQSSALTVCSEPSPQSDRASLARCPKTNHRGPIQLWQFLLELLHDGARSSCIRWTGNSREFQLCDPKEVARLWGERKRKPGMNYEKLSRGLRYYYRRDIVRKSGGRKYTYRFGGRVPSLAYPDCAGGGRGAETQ
The conditions noted are these: protein: recombinant; tags: N-terminal GST; dsDNA, one strand shown. Put shortly: as §1

The target in another assay is T11, ELF3 (Homo sapiens, UniProt P78545 1-371).
T11 sequence: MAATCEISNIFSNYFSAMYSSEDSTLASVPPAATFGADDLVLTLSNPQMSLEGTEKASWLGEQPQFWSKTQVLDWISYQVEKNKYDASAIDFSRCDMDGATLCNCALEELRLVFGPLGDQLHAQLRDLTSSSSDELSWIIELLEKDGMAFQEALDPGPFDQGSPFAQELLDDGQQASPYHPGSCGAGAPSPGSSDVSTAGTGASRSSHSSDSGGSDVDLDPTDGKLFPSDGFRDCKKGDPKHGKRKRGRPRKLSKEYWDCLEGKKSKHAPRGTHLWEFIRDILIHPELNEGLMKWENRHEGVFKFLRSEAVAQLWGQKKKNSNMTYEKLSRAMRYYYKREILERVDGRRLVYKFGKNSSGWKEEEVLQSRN
The conditions noted are these: protein: recombinant; tags: N-terminal GST; dsDNA, one strand shown. Put shortly: as §1

The next assay addresses CRX (Homo sapiens, UniProt O43186 1-299). The conditions noted are these: protein: recombinant; tags: N-terminal GST; dsDNA, one strand shown. The procedure, abridged: as §1
In a further assay the target is ETV1 (Homo sapiens, UniProt P50549 1-477). The conditions noted are these: protein: recombinant; tags: N-terminal GST; dsDNA, one strand shown. Put shortly:
as §1

Sequence of ELF1 (P32519 whole entry): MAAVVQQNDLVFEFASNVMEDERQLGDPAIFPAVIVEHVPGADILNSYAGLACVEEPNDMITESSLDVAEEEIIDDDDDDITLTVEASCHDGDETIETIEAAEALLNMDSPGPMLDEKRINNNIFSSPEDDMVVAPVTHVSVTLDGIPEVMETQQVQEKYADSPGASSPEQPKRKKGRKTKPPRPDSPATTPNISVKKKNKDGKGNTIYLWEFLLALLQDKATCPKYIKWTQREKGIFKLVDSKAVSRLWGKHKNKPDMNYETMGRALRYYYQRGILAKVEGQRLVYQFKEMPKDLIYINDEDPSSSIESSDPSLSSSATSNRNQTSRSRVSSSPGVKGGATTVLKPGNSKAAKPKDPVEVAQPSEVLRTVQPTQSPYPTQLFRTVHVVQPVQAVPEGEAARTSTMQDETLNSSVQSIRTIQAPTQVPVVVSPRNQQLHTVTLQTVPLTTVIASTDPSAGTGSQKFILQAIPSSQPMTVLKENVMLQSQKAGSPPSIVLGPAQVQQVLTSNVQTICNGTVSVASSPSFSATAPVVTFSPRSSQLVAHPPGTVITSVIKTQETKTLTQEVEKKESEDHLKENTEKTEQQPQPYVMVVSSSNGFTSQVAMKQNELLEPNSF
Sequence of SPIB (Q01892 whole entry): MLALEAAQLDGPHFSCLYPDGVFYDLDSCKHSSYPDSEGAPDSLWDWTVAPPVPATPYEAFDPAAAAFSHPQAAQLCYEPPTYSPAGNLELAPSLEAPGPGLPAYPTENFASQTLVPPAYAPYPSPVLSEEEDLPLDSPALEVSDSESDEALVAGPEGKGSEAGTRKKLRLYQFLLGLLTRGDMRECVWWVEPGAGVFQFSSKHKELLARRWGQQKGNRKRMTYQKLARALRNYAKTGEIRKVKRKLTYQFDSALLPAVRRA
Sequence of ETV1 (P50549 whole entry): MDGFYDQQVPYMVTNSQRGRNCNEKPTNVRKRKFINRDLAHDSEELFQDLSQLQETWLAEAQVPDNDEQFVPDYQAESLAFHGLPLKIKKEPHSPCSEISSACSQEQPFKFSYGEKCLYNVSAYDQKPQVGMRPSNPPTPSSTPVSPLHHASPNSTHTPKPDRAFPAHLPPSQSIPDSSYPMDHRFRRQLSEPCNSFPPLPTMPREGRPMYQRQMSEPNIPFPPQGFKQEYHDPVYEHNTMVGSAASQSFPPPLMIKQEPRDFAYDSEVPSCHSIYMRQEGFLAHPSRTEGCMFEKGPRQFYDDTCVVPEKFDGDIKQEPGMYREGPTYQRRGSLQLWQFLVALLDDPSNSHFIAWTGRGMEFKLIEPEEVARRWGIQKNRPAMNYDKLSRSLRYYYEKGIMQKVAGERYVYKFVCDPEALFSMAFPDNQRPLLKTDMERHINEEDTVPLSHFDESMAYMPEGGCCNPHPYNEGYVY
Sequence of CRX (O43186 whole entry): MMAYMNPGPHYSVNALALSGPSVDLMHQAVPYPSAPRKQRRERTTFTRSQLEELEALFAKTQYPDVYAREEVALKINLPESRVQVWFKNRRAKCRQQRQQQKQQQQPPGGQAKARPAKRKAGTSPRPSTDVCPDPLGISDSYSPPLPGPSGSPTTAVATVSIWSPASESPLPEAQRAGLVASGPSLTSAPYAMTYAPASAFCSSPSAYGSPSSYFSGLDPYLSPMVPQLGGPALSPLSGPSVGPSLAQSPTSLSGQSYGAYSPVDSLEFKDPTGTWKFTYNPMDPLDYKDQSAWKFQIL
Sequence of ETV5 (P41161 whole entry): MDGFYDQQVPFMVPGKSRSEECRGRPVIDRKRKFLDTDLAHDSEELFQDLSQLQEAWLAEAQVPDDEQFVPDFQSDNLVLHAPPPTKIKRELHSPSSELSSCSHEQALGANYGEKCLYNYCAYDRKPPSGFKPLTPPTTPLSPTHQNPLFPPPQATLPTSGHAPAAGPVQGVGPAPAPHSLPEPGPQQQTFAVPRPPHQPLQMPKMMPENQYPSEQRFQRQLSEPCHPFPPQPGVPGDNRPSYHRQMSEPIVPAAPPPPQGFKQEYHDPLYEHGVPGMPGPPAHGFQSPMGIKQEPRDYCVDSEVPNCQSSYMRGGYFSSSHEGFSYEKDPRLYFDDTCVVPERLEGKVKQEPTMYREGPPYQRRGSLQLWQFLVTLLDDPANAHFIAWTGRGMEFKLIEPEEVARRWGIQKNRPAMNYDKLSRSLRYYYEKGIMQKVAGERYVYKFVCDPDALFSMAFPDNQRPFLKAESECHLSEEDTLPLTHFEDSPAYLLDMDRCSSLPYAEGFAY
Sequence of ELF4 (Q99607 whole entry): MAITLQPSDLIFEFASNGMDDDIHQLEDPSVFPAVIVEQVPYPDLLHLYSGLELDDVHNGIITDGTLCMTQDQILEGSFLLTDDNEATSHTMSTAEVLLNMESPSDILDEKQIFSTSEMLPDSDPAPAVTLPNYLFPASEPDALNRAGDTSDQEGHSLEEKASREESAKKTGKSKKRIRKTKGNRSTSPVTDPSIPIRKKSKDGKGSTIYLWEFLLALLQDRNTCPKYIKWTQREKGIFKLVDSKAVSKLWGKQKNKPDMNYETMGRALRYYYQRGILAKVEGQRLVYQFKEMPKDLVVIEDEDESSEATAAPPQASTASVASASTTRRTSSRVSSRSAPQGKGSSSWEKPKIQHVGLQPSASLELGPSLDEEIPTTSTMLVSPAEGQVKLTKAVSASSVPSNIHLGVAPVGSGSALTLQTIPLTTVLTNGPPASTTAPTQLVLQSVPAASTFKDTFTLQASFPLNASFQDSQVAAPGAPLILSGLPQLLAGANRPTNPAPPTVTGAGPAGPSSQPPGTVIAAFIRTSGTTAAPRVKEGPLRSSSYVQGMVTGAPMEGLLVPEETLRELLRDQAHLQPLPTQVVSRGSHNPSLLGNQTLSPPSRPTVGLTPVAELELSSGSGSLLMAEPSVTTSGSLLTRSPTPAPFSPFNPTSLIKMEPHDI
Sequence of HSF1 (Q00613 whole entry): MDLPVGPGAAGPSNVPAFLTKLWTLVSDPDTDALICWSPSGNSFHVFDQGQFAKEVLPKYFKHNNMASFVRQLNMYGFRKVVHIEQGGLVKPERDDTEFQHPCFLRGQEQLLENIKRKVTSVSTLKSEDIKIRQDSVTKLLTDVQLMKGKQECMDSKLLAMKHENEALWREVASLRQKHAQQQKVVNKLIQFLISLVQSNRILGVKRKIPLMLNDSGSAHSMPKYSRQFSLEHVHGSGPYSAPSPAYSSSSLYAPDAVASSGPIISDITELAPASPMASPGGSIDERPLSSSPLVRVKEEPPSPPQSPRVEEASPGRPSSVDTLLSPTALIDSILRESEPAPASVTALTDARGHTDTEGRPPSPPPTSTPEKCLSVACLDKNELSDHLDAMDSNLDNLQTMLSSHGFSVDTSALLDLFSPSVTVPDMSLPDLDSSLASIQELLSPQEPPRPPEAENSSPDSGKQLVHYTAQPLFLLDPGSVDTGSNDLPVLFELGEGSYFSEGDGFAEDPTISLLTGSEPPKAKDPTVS

For the sequence TGACTC, the binding signal in the assay with FLI1 is 1.49 fold enrichment (6-mer frequency, TF over GST control); with ELK1, 1.39 fold enrichment (6-mer frequency, TF over GST control); in the assay with GABPA, 1.4 fold enrichment (6-mer frequency, TF over GST control); in the assay with ERG, 1.39 fold enrichment (6-mer frequency, TF over GST control); in the assay with ELF1, 1.36 fold enrichment (6-mer frequency, TF over GST control); with EHF, 1.27 fold enrichment (6-mer frequency, TF over GST control). Moreover, the binding signal with SPI1 is 1.27 fold enrichment (6-mer frequency, TF over GST control); with SPIB, 1.42 fold enrichment (6-mer frequency, TF over GST control); in the assay with ELK3 it was 1.41 fold enrichment (6-mer frequency, TF over GST control); with FEV, 1.36 fold enrichment (6-mer frequency, TF over GST control); with ETV5, 1.24 fold enrichment (6-mer frequency, TF over GST control); in the assay with HSF1, 1.1 fold enrichment (6-mer frequency, TF over GST control). In addition, the binding signal with SPIC was 1.48 fold enrichment (6-mer frequency, TF over GST control); with ELF4 it was 1.35 fold enrichment (6-mer frequency, TF over GST control); in the assay with ELK4, 1.31 fold enrichment (6-mer frequency, TF over GST control); with ETV2, 1.31 fold enrichment (6-mer frequency, TF over GST control); with ELF3, 1.36 fold enrichment (6-mer frequency, TF over GST control); with CRX, 1.07 fold enrichment (6-mer frequency, TF over GST control). Also, the binding signal in the assay with ETV1 is 1.33 fold enrichment (6-mer frequency, TF over GST control).
